Measured values published in PubChem BioAssay (Tox21).
Results filed as inconclusive are left out. A number with no mark means an inactive call. The source made the active and inactive calls. The call rests on the fitted dose curve; in most records, active means well fitted activation curve with a large enough effect in the repeat runs; inconclusive means weak or mixed curves; inactive means flat fitted curve, though single readings scatter.

experiment: A CellTox Green Cytotoxicity Assay to monitor cytotoxicity in HepG2 cells - 8 hour (AID 1224890); conditions: CellTox Green fluorescence; series mostly up to 76.8 µM; cytotoxicity increase: at the top concentration; further: nearly all actives have a fitted effect of over 45% in size
Text: National Center for Advancing Translational Sciences [NCATS]
NIH Chemical Genomics Center [NCGC]
U.S. Environmental Protection Agency [EPA]
National Institutes of Environmental Health Sciences [NIEHS]
National Toxicology Program [NTP]
Cell-based models are critical for drug discovery. Determining the natural cytotoxic effects resulting from test compounds is an essential research activity. A CellTox Green Cytotoxicity Assay to monitor cytotoxicity in real time of continues cell culture during 40 hours of the compound treatment was used to screen Tox21 10K library compounds in HepG2 cells. CellTox Green Cytotoxicity Assay is a nonlytic, homogeneous, biofluorescent method to measure cytotoxicity in cell culture after experimental manipulation. The assay system uses a proprietary asymmetric cyanine dye that is excluded from viable cells but preferentially stains the dead cell's DNA. […] Viable cells produce no appreciable increases in fluorescence. Therefore, the fluorescence signal produced by the binding interaction with dead cell DNA is proportional to cytotoxicity.
The mixture of HepG2 cell suspension and reagents were dispensed at 600cells/6 ul/well in 1536-well tissue culture treated black solid bottom plates using a Multidrop dispenser. After the assay plates were incubated at a 37 C/5% CO2 incubator for 5 hours, 23 nL of compounds dissolved in DMSO, positive and negative controls was transferred to the assay plate by a pintool work station. The plates were incubated at 37 C for 40 hours. The fluorescence intensity were measured at 0h, 8h, 16h, 24h, 32h and 40h time points using ViewLux plate reader during compound treatment.
On the % scale 0 is the no-effect control and ±100 the full control effect.

| Structure (SMILES) | cytotoxicity increase | Potency |
| --- | --- | --- |
| CCC(C)(C#N)N=NC(C)(C#N)CC (stereo not given) | -19.2% | – |
| O=CCCl | -6.89% | – |
| Cn1c(N)nc2c3cccnc3ccc21 | 1.08% | – |
| COP(=O)(OC)O/C(C)=C/C(=O)N(C)C | -7.91% | – |
| COc1cc(CC(C)N)cc(OC)c1OC (stereo not given) | -2.24% | – |
| C=C1CC[C@@]2(O)[C@H]3Cc4ccc(O)c5c4[C@@]2(CCN3CC2CC2)[C@H]1O5 | -1.08% [at 35.3 µM] | – |
| C/C(=N\NC(=O)Nc1cc(F)cc(F)c1)c1ncccc1C(=O)O | – | inactive |
| O=c1[nH]c2ccccc2o1 | 6.56% | – |
| C=C1C[C@@H]2[C@H](CC[C@]3(C)C(=O)CC[C@@H]23)[C@@]2(C)C=CC(=O)C=C12 | -0.562% [at 35.3 µM] | – |
| OCC(Cl)CCl (stereo not given) | -7.35% | – |
| CN1COCN(Cc2cnc(Cl)s2)/C1=N\[N+](=O)[O-] | -6.96% | – |
| O=C(CCl)NCO | -5.15% | – |
| CC(C)(C1CCC(O)CC1)C1CCC(O)CC1 (stereo not given) | 9.05% | – |
| O=C1CCCCC1Cl (stereo not given) | -0.983% | – |
| C=CC=O | 7.23% | – |
| O=P(O)(O)c1ccccc1 | -18.6% | – |
| O=C(O)CBr | -1.82% | – |
| CC(C)(N)Cc1ccccc1Cl | 2.39% [at 35.3 µM] | – |
| COC(=O)c1ccccc1CS(=O)(=O)NC(=O)Nc1nc(OC)cc(OC)n1 | -0.753% | – |
| O=C(Cl)OCc1ccccc1 | -5.12% | – |

| Structure (SMILES) | cytotoxicity increase | Potency |
| --- | --- | --- |
| Brc1c(Br)c(Br)c(Br)c(Br)c1Br | -4.76% [at 6.97 µM] | – |
| O=C(NC(=O)c1c(F)cccc1F)Nc1cc(Cl)c(F)c(Cl)c1F | -20% | – |
| C1CN2CCC1CC2 | 3.05% [at 35.3 µM] | – |
| O=C(Cl)CCl | -2.39% | – |
| CCCC[N+](=O)[O-] | 1.92% | – |
| NNCc1ccccc1 | 2.77% | – |
| NNC(N)=O | -2.52% | – |
| CC[C@H](N)c1ccccc1 | -9.06% | – |
| CN1C(=O)COc2c(C(=O)NC3CN4CCC3CC4)cc(Cl)cc21 (stereo not given) | -7.2% [at 35.3 µM] | – |
| C#CCOC(=O)/C=C(C)/C=C/CC(C)CCCC(C)C (stereo not given) | -12.4% | – |
| CS(=O)(=O)c1ccc(C(=O)C2C(=O)CCCC2=O)c(Cl)c1COCC(F)(F)F | 2.42% | – |
| N=C(N)[Se] | 3.06% | – |
| CCOC(=O)C(Cl)Cc1cc(-n2nc(C)n(C(F)F)c2=O)c(F)cc1Cl (stereo not given) | -4.42% | – |
| COc1ccc(CN2CCNCC2)c(OC)c1OC | -12.2% [at 35.3 µM] | – |
| S=C=S | -0.288% | – |
| CCN[C@@H](C)Cc1cccc(C(F)(F)F)c1 | -13.9% [at 35.3 µM] | – |
| N[C@@H]1C[C@H]1c1ccccc1 | -5.45% [at 35.3 µM] | – |
| CC(=NC#N)N(C)Cc1ccc(Cl)nc1 | 0.0262% | – |
| CCNP(=S)(OC)O/C(C)=C/C(=O)OC(C)C (stereo not given) | -9.4% | – |
| CCCOC(=O)c1cncn1C(C)c1ccccc1 (stereo not given) | 0.115% [at 35.3 µM] | – |
